Measured values: the supplement of paper PMC3842684

Experiments:
[1] = system: P. falciparum NF54-pfs16-GFP early (I-III) stage gametocytes; experiment: relative % inhibition of viable gametocyte number; higher = more gametocytocidal; settings: stage: early (I-III) gametocyte, incubation 72 h
Procedure, shortened: (§1)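 Compound was tested in duplicate at 5 or 0.5 µM on magnet-isolated NF54 pfs16-GFP gametocytes, taken either early (I/IIa, day 2) or late (day 8) and plated at 10% parasitaemia, 0.1% haematocrit. Incubation ran 72 h at 37°C, 5% CO2, 5% O2, followed by overnight MitoTracker Red staining and confocal imaging. Relative inhibition, based on counts of elongated GFP objects with above-cut-off MitoTracker signal, was normalised to in-plate vehicle and positive-control wells.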

[2] = system: P. falciparum NF54-pfs16-GFP late (IV-V) stage gametocytes; experiment: as above; settings: stage: late (IV-V) gametocyte, incubation 72 h
Procedure, shortened: as §1

Row | SMILES | relative % inhibition ([1]; 0.5 µM) [%] | relative % inhibition ([1]; 5 µM) [%] | relative % inhibition ([2]; 0.5 µM) [%] | relative % inhibition ([2]; 5 µM) [%]
1 | CCOc1ccc(C2N(C)c3ccccc3N2C)cc1 | 5 | 15.9 | -6.22 | -12.5
2 | CCOc1ccc(Nc2ccnc3cc(Cl)ccc23)cc1 | -5.49 | -2.53 | 14.7 | 14.7
3 | c1ccc(CNc2nc(Nc3ccccc3)nc3ccccc23)cc1 | 65.9 | 97 | 57.9 | 86.1
4 | O=C(Nc1ccc(N2CCN(Cc3ccccc3)CC2)cc1)c1cccs1 | 14.2 | 6.41 | 6.6 | 16.2
5 | CC1CCCCN1CCCNC(=O)c1ccc2c(c1)sc1nc(-c3ccc(F)cc3)cn12 (stereo not given) | 21.3 | 88.1 | 23.2 | 17.8
6 | CN1CCN(c2c3c(c(C#N)c4nc5ccccc5n24)CCC3)CC1 | -35.3 | -26.5 | -1.94 | -8.14
7 | Cc1cc(NCCN2CCCCC2)c2ccc3ccccc3c2n1 | 10.2 | 97.3 | 4.67 | 36.7
8 | CC1CCN(Cc2ccc(NC(=O)c3cc4ccc5cccnc5c4[nH]3)cc2)CC1 | 19.6 | 94 | 0.926 | 12
9 | O=C1C2=C(Nc3ccccc3SC2c2ccccc2)c2ccccc21 (stereo not given) | -7.59 | -12.7 | 61.6 | 55.8
10 | CCOC(=O)C1(Cc2ccccc2)CCN(Cc2cccc(OC)c2O)CC1 | 14.7 | 52.6 | -5.97 | 22.8
11 | COc1ccc(Br)cc1C1Nc2ccc3ccccc3c2C2=C1C(=O)CC(c1ccccc1)C2 (stereo not given) | 27.7 | 70.3 | 2.99 | 16.2
12 | Oc1c2c(nc3ccccc13)CCCC2 | 9.29 | -7.51 | 26.9 | 90.8
13 | CCCc1c(C)nc2ccc(Br)cc2c1O | 4.64 | -4.44 | 25.1 | 59.8
14 | CCOc1cc2c(cc1OCC)C(c1cc(C)c(O)c(C)c1)NCC2 (stereo not given) | 18.2 | 102 | 24.3 | 34.7
15 | COc1ccc(-c2nonc2NC(=O)c2cccc(Cl)c2)cc1OC | 31.7 | -10.8 | -17.2 | -2.96
16 | Cc1cc(Nc2ccc(Cl)cc2)n2nc(C(F)(F)F)nc2n1 | 4.02 | -6.02 | 7.36 | -10.1
17 | CCCCCCC(O)(c1ccc(F)cc1)C(CN1CCOCC1)c1ccccc1 (stereo not given) | -0.0307 | 47.2 | 8.28 | 33.1
18 | COc1ccc(C2N(C)c3ccccc3N2C)cc1 | 24.6 | 30.9 | 17.9 | -2.47
19 | Clc1ccc2c(N3CCCC3)ccnc2c1 | 21.2 | 65.9 | 11.2 | -4.99
20 | Cc1cc(NC(=O)C2c3ccccc3C(=O)N(CC(C)C)C2c2cccs2)no1 (stereo not given) | 37.5 | 90.8 | 31.5 | 36.1
